# Compound activity: PubChem BioAssay, several laboratories
# An excerpt weighted towards active compounds, which were near 1.8% of everything screened.
# NPR1 activator: GC-A (human) enzyme activation | actives 0.14% (n = 370,000) | HEK293 GC-A cells, cGMP TR-FRET, EC30 ANP; 0% at EC30 ANP, 100% saturating ANP | P16066 | AID 1671463 | activation, % at 10 µM; in the data active means activation above about 40%
# Myeloid diff 2: compounds promoting myeloid differentiation; actives 1% (n = 360,000); calls only at 10 µM; ER-HoxA9 myeloid progenitors, lysozyme-GFP differentiation, flow cytometry;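 active means normalized GFP-positive differentiation at or above the plate's own cutoff, the solvent-only control mean plus 3 SD; inconclusive means no clear call, values can overlap the other calls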;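 further: cells exposed to compound for four days before flow analysis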
# Exocytosis inh: lytic granule exocytosis inhibition. actives 0.66% (n = 360,000). TALL-104 LAMP-1 surface exposure, flow cytometry; cells stimulated with thapsigargin and PMA. AID 651702. inhibition, % at 10 µM;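 active means inhibition above about 55%, limit read from the data; inconclusive means no clear call, values can overlap the other calls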
# GC-B act: GC-B (human) receptor activation; P20594; HEK293-GC-B cells, CNP EC30, cGMP TR-FRET; 0% at EC30 CNP, 100% saturating CNP; activation, % at 10 µM; actives 0.11% (n = 370,000); AID 1920062;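 active means activation at 10 µM reaching about 35% in either raw or pattern-adjusted values, limit read from the data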
# Granule exo CP1: lytic granule exocytosis inhibition | actives 11% (n = 1,500) | TALL-104 cells, LAMP-1 externalization, flow cytometry; stimulated with PMA plus thapsigargin | inhibition, % at 10 µM | shares compounds with Exocytosis inh; in the data active means inhibition above about 60%;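 further: 0% = stimulated vehicle wells and 100% = unstimulated wells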
# * marks the source's active call; other numbers are inactive results; i = inactive; ? = inconclusive; / = not tested or not shown.
SMILES,NPR1 activator,Myeloid diff 2,Exocytosis inh,GC-B act,Granule exo CP1
COc1ccc(-c2cn[nH]c2-c2ccc(OC)cc2O)cc1,12,i,0,0,/
COc1cc(CN(C)CC2CCCN(CCc3cccc(C(F)(F)F)c3)C2)ccc1O (stereo not given),-5,i,56*,-1,-3
O=C1[C@@H]2Cc3c([nH]c4ccccc34)C(c3ccccc3)N2C(=O)CN1CCO (stereo not given in full),26,i,13,28,/
NC(Cc1ccc(C(F)(F)F)cc1)c1csc(Nc2cc(NCc3ccco3)ncn2)n1 (stereo not given),-17,i,16,-4,/
CN(C)CCCN(C(=O)c1ccc(C(=O)c2ccccc2)cc1)c1nc2ccc(F)cc2s1,-8,i,59*,4,10
CCOc1ccc(NC(=O)Cn2c(=O)n(CCCC(=O)NC3CCN(Cc4ccccc4)CC3)c(=O)c3ccccc32)cc1,-4,i,61*,-5,-10
COC(=O)c1cnc(Nc2nc(C(N)c3ccccc3Cl)cs2)nc1C(F)(F)F (stereo not given),-2,i,-3,5,/
COc1ccc(NC(=S)N(CCCN2CCCC2)Cc2cccn2Cc2ccc(Cl)cc2)cc1Cl,-28,i,69*,-12,44
O=C(C(=O)N1CCCN(Cc2ccc(F)cc2)CC1)c1ccccc1,0,i,-6,3,/
COc1ccccc1N1CCN(CC(=O)NCC2CCCO2)CC1 (stereo not given),2,i,58*,4,-13
CC(c1ccccc1)n1cc(C(=O)N2CCCN(Cc3ccccc3)CC2)nn1 (stereo not given),-2,/,/,-5,/
CCOC(=O)C1(CCOc2ccccc2)CCN(CCCn2cccn2)CC1,0,i,59*,-3,-4
O=C1[C@H]2C[C@@]3(n4ccc5ccccc54)c4ccccc4N(S(=O)(=O)c4ccccc4)[C@H]3N2C(=O)CN1Cc1ccccc1,-2,/,/,7,/
CCOC(=O)c1csc(NC(=O)C2CCCN(S(=O)(=O)c3ccc([N+](=O)[O-])cc3)C2)n1 (stereo not given),-4,/,/,-7,/
COc1ccc(N(CC(=O)Nc2cc(C)on2)S(=O)(=O)c2cc(C)ccc2C)cc1,-3,i,57*,-2,-5
Cc1cc(N2CCN(C(=O)Oc3ccc(-c4ccccc4)cc3)CC2)c2ccccc2n1,-2,/,/,2,/
Cc1ccc2nc3c(c(Nc4ccc(O)cc4)c2c1)CCC3,-29,?,61*,-9,-11
O=C(CCN1CCOCC1)c1ccc(Br)cc1,32,i,96*,-6,41
CCN(CC)C(=O)CSc1nc2ccccc2c(=O)n1CC,-6,i,-2,1,/
Oc1ccccc1-c1nc(NC2CCCC2)c2ccccc2n1,8,i,64*,-1,-5
CN(c1c2c(nc3ncnn13)CCCC2)C1CCCCC1,4,/,/,-3,/
CCc1ccccc1NC(=O)CNC(=O)c1ccc(-n2cncn2)c([N+](=O)[O-])c1,2,i,66*,4,-2
COc1cc2c(cc1OC)/C(=C/C#N)NC(C)(C)C2,2,i,-5,5,/
COc1ccc(NC(=O)COc2ccccc2C(=O)NCC(c2ccccc2)N(C)C)cc1Cl (stereo not given),-2,i,66*,3,-12
CCOc1nc(Nc2ccc([N+](=O)[O-])cc2)nc(NC(C)(C)C)n1,0,i,-3,0,/
SMILES,NPR1 activator,Myeloid diff 2,Exocytosis inh,GC-B act,Granule exo CP1
Cc1ccccc1OCC(O)Cn1c2ccccc2c2ccccc21 (stereo not given),0,i,-1,0,/
CCCS(=O)(=O)N1CCCC(C(=O)Oc2ccccc2Cl)C1 (stereo not given),1,i,68*,3,-14
CCCOc1ccc(C(=O)CCN2CCN(C(=O)OCC)CC2)cc1,-4,i,60*,-6,-13
COc1ccc(C2CCCN2CC(O)COc2ccccc2C(C)C)cc1 (stereo not given),-31,i,63*,-12,-12
Cn1nc(C(F)(F)F)c2cc(C(=O)Nc3ccc(C(F)(F)F)cc3)sc21,3,i,86*,-1,2
Cc1ccc(-c2csc3ncnc(Oc4ccc5c(C)cc(=O)oc5c4)c23)cc1,-6,i,22,-7,/
CSCCC(NC(=O)COc1ccccc1)C(=O)OCC(=O)c1ccccc1 (stereo not given),0,i,-3,1,/
Cc1ccsc1CN(C)C(=O)c1ccc(Oc2ccccc2)cc1,-2,i,113*,2,-14
CCCN1CCC(=O)N([C@H](CSc2ccc(C)cc2)Cc2ccccc2)CC1,-3,i,-11,-1,/
CC(=O)Nc1ccc(Nc2nc(-c3c(C)nc4ccccn34)cs2)cc1,5,?,75*,0,-4
COc1ccc(CN(C)CC2CCCN(CCc3ccc(F)cc3)C2)cc1OC (stereo not given),-5,i,60*,0,-14
O=C1NC[C@H](Cc2ccc(O)cc2)N(C[C@@H]2CCCN2C[C@H](Cc2ccccc2)N2C[C@H](Cc3ccc(O)cc3)N(CC3CCCCCC3)C(=O)C2=O)C1=O,3,i,-4,-2,/
C[C@H](NC(=O)OCc1ccccc1)P(=O)(O)O,1,/,/,3,/
O=C1CCC(C(=O)N2CCN(c3cnccn3)CC2)CN1CCc1ccccc1 (stereo not given),4,i,-7,-1,/
CCCCn1c(NS(=O)(=O)c2ccc(C)cc2)c(S(=O)(=O)c2ccccc2)c2nc3ccccc3nc21,-2,?,68*,8,0
COc1ccc(COc2ccc3c(C)cc(=O)oc3c2)cc1,8,i,75*,1,-4
CN1CCN(CC(O)COC(c2ccc(Cl)cc2)c2ccc(Cl)cc2)CC1 (stereo not given),-47,i,57*,-13,17
CCOc1ccc2[nH]c(=O)c(CN(Cc3ccco3)Cc3nnnn3Cc3ccccc3)cc2c1,-4,i,-4,2,/
COc1ccc(-c2csc3ncnc(N4CCN(c5ccccc5)CC4)c23)cc1,-11,i,70*,-7,-10
COc1ccccc1OCCCCn1ncc2ccc(OC)c(OC)c2c1=O,-4,i,78*,4,-12
Cc1nc2ncccn2c1-c1csc(Nc2ccccc2)n1,7,i,0,-7,/
COC1OC2COC(c3ccccc3)OC2C(NC(C)=O)C1OC(C)=O (stereo not given),3,i,-11,0,/
COC(=O)c1cn(C(=O)c2cc(Br)ccc2Cl)c2ccccc12,-7,i,72*,-1,-2
COc1ccc(-c2nc(S(=O)(=O)c3ccccc3)c(N3CCN(C)CC3)o2)cc1,-7,i,3,-4,/
COc1ccc(-c2ccc(C(=O)Nc3cccc(C(F)(F)F)c3)c3occc23)c(C)c1,-3,i,-7,-4,/
